According to the supplement of paper PMC13380429:

How the values were obtained:
[1] = test system: Vero E6 infected with SARS-CoV-2; experiment: morphology score (similarity to uninfected cells); higher = more like uninfected cells; settings: 24 h
[2] = test system: Vero E6 infected with SARS-CoV-2; experiment: SARS-CoV-2 infection rate relative to infected DMSO; higher = more infection, active = 60 or less; settings: 24 h

Structure (SMILES)	morphology score [1]	SARS-CoV-2 infection rate [2]
COc1ccc2c(c1)/C(=C/c1cnc[nH]1)C(=O)N2 (0.833333 µM)	-0.0607	109% (inactive)
CC1(C)S[C@@H]2[C@H](NC(=O)[C@H](N)c3ccccc3)C(=O)N2[C@H]1C(=O)O [ampicillin] (10 µM)	0.141	102% (inactive)
CS(=O)(=O)c1ccc([C@@H](CC2CCCC2)C(=O)Nc2nccs2)cc1 (10 µM)	0.0357	104% (inactive)
CCC1(c2ccccc2)C(=O)N(COC)C(=O)N(COC)C1=O [eterobarb] (10 µM)	-0.0955	106% (inactive)
OC(c1ccccc1)(c1ccccc1)C12CC[N+](CCOCc3ccccc3)(CC1)CC2 [umeclidinium] (10 µM)	0.162	101% (inactive)
CCOC(=O)Nc1nc2ccccc2[nH]1 [lobendazole] (10 µM)	0.0965	101% (inactive)
O=Cc1cn(Cc2ccc(Cl)cc2)c2ccccc12 [oncrasin-1] (10 µM)	0.108	110% (inactive)
C[C@@]1(c2cc(-c3cncnc3)c(F)cc2F)CCSC(N)=N1 (10 µM)	0.151	106% (inactive)
O=C(Nc1cccc2cccnc12)c1ccc(N2C(=O)[C@@H]3[C@H](C2=O)[C@H]2C=C[C@@H]3C2)cc1 (10 µM)	0.00174	102% (inactive)
NC(=O)c1cccc(N)c1 [3-amino-benzamide] (10 µM)	-0.037	102% (inactive)
NC[C@H]1CC[C@H](C(=O)O)CC1 [tranexamic-acid] (10 µM)	0.0762	108% (inactive)
